In PubChem BioAssay one finds composite z-score and z-score data, which are given here for four molecules.

Calls of active or inactive are those of the source. Unless noted, no rule for the calls is given here.

The subject of assay [1] is Wnt5a (protein binding on small-molecule microarray). The assay can be described thus: Wnt5a binders on small-molecule microarray, primary screen, biophysical, 635/667 nm fluorescence (AID 1142).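 Also: fluorescence read at 667 nm with signal to noise per printed feature.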 As to conditions: 635 nm fluorescence, higher = more signal.
Assay [2] in a line: cell viability in Huh7 cells, primary screen, cytotoxicity control for HCV replication inhibitor project, CellTiter-Glo luminescence, basal, 48 h (AID 1143).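 Also: Huh7 hepatoma cells carrying a hepatitis C replication reporter with no stimulus; test concentration not given here.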 As to conditions: Huh7 HCV replicon, higher = more signal, called active from +8 up or from −8 down. On the technique in general: In ATP-based viability assays light output follows the ATP content of the culture.
Assay [3] is described as follows: P. aeruginosa biofilm formation inhibitors, primary screen, PAO1 strain, BacTiter-Glo luminescence, LB-PBS (AID 1144). As to conditions: 12 h, higher = more signal.
Assay [4] can be described thus: CREB reporter modulators without forskolin, primary screen, cell-based, PC12, CRE-LacZ reporter, unstimulated (AID 1145). As to conditions: no forskolin, luminescence, 4.5 h, higher = more signal, called active from +8 up or from −8 down.
Assay [5] can be described thus: CREB reporter modulators under forskolin, primary screen, cell-based, PC12, CRE-LacZ reporter, forskolin-stimulated (AID 1146).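 Also: PC12 cells with 6xCRE LacZ reporter stimulated by forskolin 10 µM; beta-galactosidase reporter signal reflecting CREB driven transcription.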 As to conditions: luminescence, 4.5 h, higher = more signal, called active from +8 up or from −8 down.
Assay [6] deals with Streptavidin (Streptomyces avidinii) (UniProt P22629). The assay can be described thus: streptavidin binders on small-molecule microarray, primary screen, artefact control for SMM compound annotation, biophysical, 635/667 nm fluorescence (AID 1147).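 Also: signal reflects streptavidin binding to arrayed compounds as a control protein.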 As to conditions: streptavidin binding, higher = more signal.
Assay [7] is described as follows: small-molecule binders of probe aInhba, primary screen, biochemical, small-molecule microarray, 635/667 nm fluorescence (AID 1148).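 Also: score merges 667nm spot fluorescence with signal-to-noise for antibody binding to printed compounds.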 As to conditions: higher = more signal.
For assay [8], the target named is Torsin-1A (Homo sapiens) (UniProt O14656). The assay can be described thus: torsin A binders from cell lysate, primary screen, small-molecule microarray, wild-type, 635/667 nm (AID 1149). As to conditions: COS7 hTOR1A-WT lysate, 635 nm fluorescence, higher = more signal.
Assay [9] has the same target. The assay can be described thus: small-molecule binders of mutant TOR1A in lysate, primary screen, cell lysate, small-molecule microarray, COS7 lysate, 635/667 nm fluorescence (AID 1150).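 Also: score pools 667 nm emission and signal to noise measuring lysate protein binding.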 As to conditions: COS7 hTOR1A mutant lysate, 635 nm fluorescence, higher = more signal.
For assay [10], the system named is Sonic hedgehog protein (Shh). Kind of assay: small-molecule binders of Shh protein, primary screen, biochemical, small-molecule microarray, 635/667 nm fluorescence (AID 1151).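 Also: Shh protein binding to compounds spotted on small-molecule microarray slides; score combines spot fluorescence intensity with signal-to-noise across triplicate slides.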 As to conditions: small-molecule microarray binding, 635 nm fluorescence; higher = more signal.
Assay [11] can be described thus: E. coli DRC41 culture turbidity changes, primary screen, E. coli filamentation inducer project, strain DRC41, OD650, 48 h (AID 1152).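 Also: E. coli MC1000 strain DRC41 lacking acrAB efflux pump and sulA.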 As to conditions: E. coli DRC41 (acrAB sulA), higher = more signal, called active from +8 up or from −8 down.
Assay [12] in a line: small-molecule binders of probe aLefty1, primary screen, biochemical, small-molecule microarray, 635/667 nm fluorescence (AID 1153).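 Also: score merges spot fluorescence with signal-to-noise ratio from the scanned slide images.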 As to conditions: higher = more signal.
Assay [13] is described as follows: PSAC antagonists in infected red cells, primary screen, cell-based, P. falciparum Indochina, OD700, 1 h (AID 1154). As to conditions: P. falciparum Indochina infected RBC osmotic lysis, higher = more signal, called active from +8 up or from −8 down.
Assay [14] can be described thus: PSAC antagonists in infected red cells, primary screen, cell-based, P. falciparum Indochina, OD700, 2 h (AID 1155).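 Also: lysis reports solute entry through the parasite surface anion channel PSAC; channel blockers reduce lysis of infected cells.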 As to conditions: P. falciparum Indochina infected erythrocytes, osmotic lysis OD700; higher = more signal, called active from +8 up or from −8 down.
Assay [15] in a line: osmotic lysis modulators in infected erythrocytes, primary screen, PSAC antagonist project, cell-based, P. falciparum Indochina, OD700, 3 h (AID 1156). As to conditions: higher = more signal, called active from +8 up or from −8 down.
The nature of assay [16]: PSAC antagonists in infected red cells, primary screen, cell-based, P. falciparum Indochina, OD700, 18 h (AID 1157). As to conditions: P. falciparum Indochina infected erythrocytes, osmotic lysis OD700, 18 h; higher = more signal, called active from +8 up or from −8 down.
Assay [17] is described as follows: modulators of S6 phosphorylation in cells, primary screen, cell-based, A549, cytoblot, luminescence, serum-stimulated (AID 1158).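 Also: serum-stimulated A549 lung adenocarcinoma cells; signal is phosphorylated S6 detected by cytoblot immunostaining with HRP secondary.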 As to conditions: A549 phospho-S6 cytoblot, 5 h, higher = more signal.
Assay [18] concerns the target NADPH oxidase 2 (Homo sapiens) (UniProt P04839). Kind of assay: NOX2-dependent H2O2 signal modulators, primary screen, NOX inhibitor project, cell-based, HEK293-NOX2, PMA-stimulated, Amplex Red fluorescence (AID 1159). Also: test concentration not given here. As to conditions: 45 min, higher = more signal, called active from +8 up or from −8 down.
Assay [19] has as its target NADPH oxidase 4 (Homo sapiens) (UniProt Q9NPH5). The assay can be described thus: NOX4-dependent H2O2 signal modulators, primary screen, NOX inhibitor project, cell-based, HEK293-NOX4, tetracycline-induced, Amplex Red fluorescence (AID 1160). As to conditions: 45 min, higher = more signal, called active from +8 up or from −8 down.
Assay [20] deals with NADPH oxidase 5 (Homo sapiens) (UniProt Q96PH1). Kind of assay: NOX5-dependent H2O2 signal modulators, primary screen, NOX inhibitor project, cell-based, HEK293-NOX5, Amplex Red fluorescence (AID 1161). As to conditions: HEK293-NOX5, ionomycin, 45 min, higher = more signal.
Sequence of NADPH oxidase 5 (Homo sapiens) (Q96PH1 whole entry, looked up): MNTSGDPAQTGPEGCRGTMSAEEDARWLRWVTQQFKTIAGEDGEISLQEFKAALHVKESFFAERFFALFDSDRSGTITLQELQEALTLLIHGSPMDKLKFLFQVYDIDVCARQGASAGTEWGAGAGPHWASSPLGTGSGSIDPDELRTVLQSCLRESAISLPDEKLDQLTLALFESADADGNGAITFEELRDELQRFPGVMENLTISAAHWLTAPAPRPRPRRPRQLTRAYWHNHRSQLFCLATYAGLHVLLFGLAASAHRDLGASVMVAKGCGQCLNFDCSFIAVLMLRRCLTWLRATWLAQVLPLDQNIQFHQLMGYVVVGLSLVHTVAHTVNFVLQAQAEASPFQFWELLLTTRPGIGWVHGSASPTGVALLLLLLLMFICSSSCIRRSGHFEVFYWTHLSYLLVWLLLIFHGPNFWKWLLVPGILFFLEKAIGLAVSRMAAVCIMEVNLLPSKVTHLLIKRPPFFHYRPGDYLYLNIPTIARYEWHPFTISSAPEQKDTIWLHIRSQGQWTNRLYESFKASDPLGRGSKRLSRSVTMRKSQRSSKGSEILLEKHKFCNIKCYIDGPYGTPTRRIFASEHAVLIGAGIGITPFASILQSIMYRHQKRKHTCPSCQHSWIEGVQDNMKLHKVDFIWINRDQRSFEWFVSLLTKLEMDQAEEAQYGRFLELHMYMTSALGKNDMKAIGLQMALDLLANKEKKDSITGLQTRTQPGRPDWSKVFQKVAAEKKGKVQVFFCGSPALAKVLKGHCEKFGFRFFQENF

Sequence of NADPH oxidase 2 (Homo sapiens) (P04839 whole entry, looked up): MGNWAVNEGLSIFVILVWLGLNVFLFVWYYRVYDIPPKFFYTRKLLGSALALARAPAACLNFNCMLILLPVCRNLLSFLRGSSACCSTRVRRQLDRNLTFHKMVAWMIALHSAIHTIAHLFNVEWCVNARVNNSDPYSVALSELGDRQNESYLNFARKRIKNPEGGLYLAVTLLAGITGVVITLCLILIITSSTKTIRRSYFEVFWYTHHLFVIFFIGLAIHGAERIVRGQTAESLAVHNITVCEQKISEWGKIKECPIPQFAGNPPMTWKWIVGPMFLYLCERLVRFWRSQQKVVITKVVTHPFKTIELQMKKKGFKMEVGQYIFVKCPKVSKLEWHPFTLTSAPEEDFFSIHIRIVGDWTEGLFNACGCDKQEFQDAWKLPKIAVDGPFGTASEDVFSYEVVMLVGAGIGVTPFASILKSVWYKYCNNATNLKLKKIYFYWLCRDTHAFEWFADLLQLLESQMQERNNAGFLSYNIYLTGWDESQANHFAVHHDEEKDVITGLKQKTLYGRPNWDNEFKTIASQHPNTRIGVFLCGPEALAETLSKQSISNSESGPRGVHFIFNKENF
Sequence of Streptavidin (Streptomyces avidinii) (P22629 whole entry, looked up): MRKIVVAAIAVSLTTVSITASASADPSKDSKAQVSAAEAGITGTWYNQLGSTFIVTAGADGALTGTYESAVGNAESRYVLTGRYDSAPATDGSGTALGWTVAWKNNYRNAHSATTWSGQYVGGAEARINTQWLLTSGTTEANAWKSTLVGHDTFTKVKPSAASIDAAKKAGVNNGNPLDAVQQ
Sequence of Torsin-1A (Homo sapiens) (O14656 whole entry, looked up): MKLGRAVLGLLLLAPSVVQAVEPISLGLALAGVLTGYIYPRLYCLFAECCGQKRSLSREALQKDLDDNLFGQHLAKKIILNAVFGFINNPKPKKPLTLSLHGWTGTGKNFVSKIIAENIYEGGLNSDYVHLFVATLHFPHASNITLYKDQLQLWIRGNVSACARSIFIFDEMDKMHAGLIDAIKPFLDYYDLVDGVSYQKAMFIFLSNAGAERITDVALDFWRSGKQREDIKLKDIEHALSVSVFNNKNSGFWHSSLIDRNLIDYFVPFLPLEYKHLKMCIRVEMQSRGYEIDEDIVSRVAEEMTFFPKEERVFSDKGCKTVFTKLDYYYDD
Sequence of NADPH oxidase 4 (Homo sapiens) (Q9NPH5 whole entry, looked up): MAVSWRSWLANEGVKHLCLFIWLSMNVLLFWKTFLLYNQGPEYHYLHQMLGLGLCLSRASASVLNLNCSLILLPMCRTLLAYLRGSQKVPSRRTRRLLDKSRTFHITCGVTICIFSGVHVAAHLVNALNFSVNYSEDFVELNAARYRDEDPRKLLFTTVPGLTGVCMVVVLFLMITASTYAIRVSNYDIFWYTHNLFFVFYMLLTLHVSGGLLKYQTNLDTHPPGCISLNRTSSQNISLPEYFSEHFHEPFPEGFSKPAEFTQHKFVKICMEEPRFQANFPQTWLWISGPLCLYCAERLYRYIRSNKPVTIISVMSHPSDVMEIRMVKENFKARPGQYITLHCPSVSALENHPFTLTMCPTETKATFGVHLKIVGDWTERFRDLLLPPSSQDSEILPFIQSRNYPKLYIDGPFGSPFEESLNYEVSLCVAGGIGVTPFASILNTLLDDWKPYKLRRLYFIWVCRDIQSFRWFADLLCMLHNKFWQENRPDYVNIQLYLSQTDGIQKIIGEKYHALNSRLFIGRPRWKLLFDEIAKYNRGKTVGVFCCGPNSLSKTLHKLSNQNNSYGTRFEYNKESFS

`CCCC[C@@H](O)C1=C(COc2ccccc2)C[C@H]2C(=O)N(Cc3ccccc3)C(=O)[C@H]2[C@H]1CO`: the composite z-score in assay [1] was -0.143; in assay [6], -0.0098; in [7], -0.239; with Torsin-1A (Homo sapiens) [8] it was -0.152; in the assay with Torsin-1A (Homo sapiens) [9] it was 0.107; in assay [10], 0.491. In addition, the composite z-score in assay [12] was -0.0564. Besides, the z-score in assay [2] was -2.03 (inactive); in assay [3], 0.436 (inactive); in assay [4], 7.39 (inactive); in assay [5], -0.695 (inactive); in assay [11], 0.232 (inactive); in [13], 13.9 (active). Further, the z-score in assay [14] was 1.59 (inactive); in [15], -1.11 (inactive); in [16], 0.967 (inactive); in assay [17], -0.326; in [18], -0.77 (inactive); in assay [19] it was -0.286 (inactive). The z-score in assay [20] was -0.695.
For `O=C(Cc1ccccc1)[C@H]1C2C=CCCC(c3ccccc3)=C2CN1Cc1ccccc1` (stereo not given in full), the composite z-score was 0.0277 in assay [1]; -0.144 in assay [6]; -0.0494 in [7]; 0.219 in the assay with Torsin-1A (Homo sapiens) [8]; -0.412 with Torsin-1A (Homo sapiens) [9]; 0.0701 in assay [10]. The molecule further showed a composite z-score in assay [12] of -0.151. The z-score is -0.408 (inactive) in assay [2]; -0.886 (inactive) in assay [3]; 4.3 (inactive) in [4]; -0.0521 (inactive) in assay [5]; 2.46 (inactive) in assay [11]; 0.567 (inactive) in [13]. Moreover, the z-score is 0.186 (inactive) in assay [14]; 0.879 (inactive) in assay [15]; 0.06 (inactive) in assay [16]; -0.0984 in assay [17]; -0.534 (inactive) in [18]; 0.773 (inactive) in [19]. In assay [20], this molecule gave a z-score of 1.13.
With `CC(C)C(O)C1C=CC2C(=O)N(c3ccccc3)C(=O)C2N1Nc1ccccc1` (stereo not given), the composite z-score in assay [1] turned out to be 0.271; in assay [6], 0.874; in assay [7], 0.0756; in the assay with Torsin-1A (Homo sapiens) [8] it was 0.64; with Torsin-1A (Homo sapiens) [9] it was 0.923; in assay [10], 1.04. Moreover, in assay [12], the composite z-score is -0.0163. Besides, the z-score in assay [2] is -3.03 (inactive); in assay [3], -1.35 (inactive); in assay [4], 0.819 (inactive); in assay [5], 0.418 (inactive); in assay [11], -0.471 (inactive); in assay [13], 1.2 (inactive). For the same molecule, the z-score was -0.4 (inactive) in assay [14]; 1.33 (inactive) in assay [15]; -0.741 (inactive) in assay [16]; 0.325 in [17]; -3.32 (inactive) in assay [18]; -4.05 (inactive) in assay [19]. Moreover, the z-score in [20] was -6.43.
As to `COc1ccc([Si](C)(C)[C@H]2[C@H](CC(=O)N3Cc4ccccc4C[C@H]3CO)O[C@@]3(C(=O)N(Cc4ccc(N5CCOC5=O)cc4)c4ccccc43)[C@@H]2C)cc1`, the composite z-score was -0.0993 in [1]; -0.0564 in assay [6]; -0.176 in assay [7]; 0.787 in the assay with Torsin-1A (Homo sapiens) [8]; 0.438 with Torsin-1A (Homo sapiens) [9]; 2.05 in assay [10]. In addition, in [12], the composite z-score is -0.0611. The z-score in assay [2] was -3.64 (inactive); in assay [3], -0.3 (inactive); in assay [4] it was 1.38 (inactive); in assay [5] it was -1.01 (inactive); in assay [11] it was -0.742 (inactive); in assay [13], 8.34 (active). Further, the z-score was 1.85 (inactive) in [14]; 0.863 (inactive) in [15]; 0.82 (inactive) in assay [16]; 0.718 in assay [17]; -0.659 (inactive) in [18]; 0.611 (inactive) in [19]. Also, the z-score in assay [20] is -0.344.
